Consider 49 compounds from ChEMBL document CHEMBL4513216, “Probing the Open Global Health Chemical Diversity Library for Multistage-Active Starting Points for Next-Generation Antimalarials” (ACS Infect Dis, 2020).

Out of some 69,000 compounds screened, about 8,600 (12%) showed an effect of 50% or more. This excerpt belongs to a sample that is enriched for strong results.

This experiment relates to Plasmodium berghei. Description: Screen against P. berghei liver stage (PbLuc), transformed with Luciferase, at 10uM. Format: functional, HepG2. Particulars: tested at 10 uM.
As to `CCC1(CO)CCCN(C(=O)c2ccc(N3CCN(C)CC3)cc2)C1` (centres undefined), the INHIBITION is reported as 53.5%.

As to `COC(=O)N1CCCC(C(=O)NCCc2c[nH]c3cc(C)ccc23)C1` (centres undefined), the INHIBITION was 47.9%.

For `CC(C)(C)OC(=O)N[C@@H]1C[C@@H](O)CN(C(=O)c2cccc(F)c2)C[C@H]1O`, the INHIBITION is reported as 4.41%.

`CCc1nc(C)cn1C(=O)Nc1ccc(F)cc1`: the INHIBITION came to 78.2%.

On to `CCOC(=O)c1nc(COc2c(C)occc2=O)no1`, for which the INHIBITION is recorded as 41.7%.

Regarding `CN(C)c1cncc(C2CCCN(c3cnccn3)C2)n1` (centres undefined), the INHIBITION came out at 17.77%.

As for `c1cncc(N2CCOCC3(CCCN(Cc4cccs4)C3)C2)c1` (centres undefined), the INHIBITION is 59.1%.

Turning to `CC(=O)N1CCN(CCCSCc2ccccc2)CC1`, the INHIBITION was -23.5%.

For `CO[C@@H]1CC[C@@H](NC(=O)c2ccc(OCCN3CCCC3)cc2)[C@H]1O`, the INHIBITION is recorded as 34.25%.

Consider `CC(CNCc1ccc(Cl)cc1)Oc1ccccn1` (centres undefined), for which the INHIBITION is recorded as 11.4%.

As to `COc1cc(-c2nc(C3CC3)nn2-c2ccnc(C)c2)nc(OC)n1`, the INHIBITION was -10.2%.

Consider `O=C(NCCN1CCOCC1)NCc1ncc(-c2ccccc2)o1`, for which the INHIBITION is on record as 2.37%.

In the case of `CCCC(=O)Nc1cccc(C(=O)N(C)CCCC2CCCO2)c1` (centres undefined), the INHIBITION came out at 33.7%.

Regarding `CC(C)c1cc(NC(=O)CNC2CCCN(c3cccnn3)C2)on1` (centres undefined), the INHIBITION is reported as 42.9%.

For the compound `CN(C)C(=O)CO[C@H]1CO[C@@]2(CCN(Cc3ccsc3)C2)C1`, the INHIBITION is recorded as 24%.

Turning to `Cc1cc(C)c(CNC(=O)C2COc3ccccc3C2)c(=O)[nH]1` (centres undefined), the INHIBITION came out at 32.9%.

Take `CC(c1ccc2c(c1)OCCO2)N(C)C(=O)c1ccnnc1` (centres undefined): the INHIBITION worked out at -4.21%.

As for `NC(=O)CCN1CCC(C(=O)c2cc(F)ccc2F)CC1`, the INHIBITION was 18.2%.

Take `CN(CCc1ccccc1)Cc1cnc(C2(C)CCCCO2)nc1` (centres undefined): the INHIBITION was 10.871%.

Regarding `c1cc(-c2cnc(NC3CC3)nc2[C@H]2CCCO2)ccn1`, the INHIBITION was -12.3%.

Take `CNS(=O)(=O)c1ccc(C)c(C(=O)NCCNc2ncccn2)c1`: the INHIBITION is recorded as -7.81%.

As to `c1cnnc(N2CCCC(NCc3ccncc3)C2)c1` (centres undefined), the INHIBITION is on record as 30.8%.

For `CN(Cc1ccncc1)c1cncc(Br)c1`, the INHIBITION was 33.4%.

As to `CN1C[C@H]2CC[C@@H](CC1=O)N2C(=O)c1ccc(-c2ccccc2)[nH]c1=O`, the INHIBITION turned out to be -45%.

For `CCOC(CC)C(=O)NCCC(=O)N1CCN(c2ncccn2)CC1` (centres undefined), the INHIBITION is given as -18.2%.

Turning to `Cc1ccc(CN(CCN(C)C)C(=O)Nc2cnn(C)c2)s1`, the INHIBITION is on record as 46.4%.

For `CCCN1CCC(NC(=O)NCCc2nc(CC)c(C)s2)CC1`, the INHIBITION was 26.8%.

`CC1(c2ncc(CN3CCN(c4ccccn4)CC3)cn2)CCCCO1` (centres undefined): the INHIBITION was -16.85%.

For `Nc1nc2c(c3c1C(=O)NC3=O)CCC2`, the INHIBITION turned out to be 41.9%.

With `O=C(Cc1ccccn1)N1CCC(c2noc(-c3ccncc3)n2)CC1`, the INHIBITION was -8.12%.

On to `CCn1nc(C)c2nc(C)nc(NCCc3ccccc3)c21`, for which the INHIBITION is 46.4%.

Regarding `O=S(=O)(c1cccnc1)N1CCN(Cc2nc(-c3cccs3)cs2)CC1`, the INHIBITION was 57.1%.

For the compound `COc1cc(N2CC[C@@H]3O[C@@H](c4ccnc(C)n4)C[C@H]3C2)ncn1`, the INHIBITION stood at 45.8%.

`Cc1csc(C(C)(C)NCc2ncc(-c3ccccc3)o2)n1`: the INHIBITION is -20.3%.

On to `CCOc1cccc(CCNC(=O)Cc2ccccc2O)n1`, for which the INHIBITION turned out to be 20.1%.

As for `CC(=O)Nc1cccc(Cn2nc(C)nc2C)c1`, the INHIBITION amounted to 39.7%.

For the compound `CS(=O)(=O)N1C[C@H]2CC[C@@H](C1)N(CCC(=O)NCc1ccco1)C2`, the INHIBITION is 13.2%.

For the compound `CCC[C@H]1CN(c2cncc(C(=O)N(C)C)n2)C[C@@H]1N(C)C`, the INHIBITION is 33.7%.

Turning to `O=C(NC1CCCC1)O[C@H]1COCCN(c2nc3ccccc3s2)C1`, the INHIBITION is 85.1%.

Regarding `CCNC(=O)c1cnc(Sc2nccn2C)c(Cl)c1`, the INHIBITION was 62.8%.

With `COCC(C)N(C)C(=O)NC1CCN(c2ncccn2)CC1` (centres undefined), the INHIBITION is 52.2%.

Turning to `CC1(C)CC(N(Cc2cccnc2)Cc2cccnc2)CC(C)(C)N1`, the INHIBITION turned out to be 64.9%.

Consider `O=C(Cc1ccsc1)N1CCC(Cn2cc(CCO)nn2)CC1`, for which the INHIBITION worked out at 57.1%.

`O=C(CCc1ccc2c(c1)CCO2)Nc1nnn[nH]1`: the INHIBITION is 28.6%.

For the compound `O=C(c1cscn1)N1CCC2(CCCN(CCOc3ccccc3)C2)C1` (centres undefined), the INHIBITION stood at -31.9%.

Regarding `Cc1ccc(-c2n[nH]cc2CNCC2CCS(=O)(=O)C2)o1` (centres undefined), the INHIBITION is listed as -29.4%.

For the compound `Cc1cc(C)n(C2CCCN(C(=O)c3cccc(F)c3F)C2)n1` (centres undefined), the INHIBITION came to 33%.

With `Cn1cnnc1S(=O)(=O)Cc1cc(Cl)c2c(c1)OCO2`, the INHIBITION turned out to be 68.4%.

Consider `CCN(c1ccc(C(=O)NCCN2CCOCC2)cc1)S(=O)(=O)CC`, for which the INHIBITION was determined as 34.2%.
